Bioassay records deposited in PubChem BioAssay by National Center for Advancing Translational Sciences (NCATS).
Pol kappa inh-1: blocks human DNA polymerase kappa activity | Potency, µM (series often up to 107 µM), for the others: at the highest dose activity, negative = inhibition, most hits filed as inhibitors | 400,000 compounds, 0.53% hits | AID 588579 | Q9UBT6 | purified Pol kappa, fluorescent DNA synthesis assay, 10 min; also: potency is read from the fitted curve at half-maximal effect; % is scaled to controls: 0 for no effect and ±100 for the full control effect
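Readout: fluorescence, taken kinetically at 0 and 10 min. Conditions: 10 nM Pol kappa, 15 min RT compound preincubation, 50 nM substrate final. Controls: enzyme-free buffer wells.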
POLI inh: inhibitors of human DNA polymerase iota; Q9UNA4; Pol iota fluorescent replication assay, 10 min; Potency, µM (titrated, usually from 115 µM), without a hit: at the highest dose activity, negative = inhibition, hits mostly inhibitors; 390,000 compounds, 1% hits; AID 588590; also: potency is read from the fitted curve at half-maximal effect
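Pol iota at 10 nM preincubated 15 min with compounds at room temperature; reaction started with fluorescent substrate, 50 nM final. Fluorescence read kinetically at 0 and 10 min; buffer-only wells as negative control.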
POLB inh: inhibitors of human DNA polymerase beta | Pol beta primer extension/strand displacement, fluorescence kinetic | 340,000 compounds, 1.3% hits | Potency, µM (top dose mostly 114 µM), without a hit: top-dose activity change, negative = inhibition, actives largely listed as inhibitors | P06746; also: potency is read from the fitted curve at half-maximal effect; % is scaled to controls: 0 for no effect and ±100 for the full control effect
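Enzyme-only controls used 10 nM Pol beta; buffer lacking enzyme served as negative control. Compound preincubated 15 min, then 50 nM substrate added; 0 and 10 min reads at room temperature.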
WRN helicase inh-1: blocks human WRN helicase; 360,000 compounds, 0.46% hits; Q14191; AID 651768; WRN helicase unwinding, fluorescent forked duplex, kinetic; Potency, µM (highest dose often 114 µM), for the others: at the highest dose activity change, negative = inhibition, usual class: inhibitors; also: potency is read from the fitted curve at half-maximal effect; % is scaled to controls: 0 for no effect and ±100 for the full control effect; nearly all actives have a fitted effect of over 55% in size
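Screening of the MLSMR collection measured strand separation of a quenched forked DNA duplex (100 nM) by 20 nM WRN with 2 mM ATP, all final. Compounds were preincubated with enzyme 15 min at room temperature.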
Pol eta inh-1: blocks human DNA polymerase eta activity; Potency, µM (highest dose often 114 µM), for inactives: at the top dose activity change, negative = inhibition, most hits filed as inhibitors; 390,000 compounds, 1.2% hits; recombinant Pol eta, fluorescent DNA replication assay; AID 588591; also: potency is read from the fitted curve at half-maximal effect; % is scaled to controls: 0 for no effect and ±100 for the full control effect
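Pol eta at 10 nM preincubated with compounds 15 min at room temperature; reaction started with fluorescent substrate (50 nM final) and read kinetically at 0 and 10 min.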
PI5P4Ka inh: PI5P4K alpha (human) kinase inhibition. P48426. PI5P4Kalpha enzyme, ADP-Glo luminescence, 60 min; stronger effect = lower value. max response, %. 330,000 compounds, 1.2% hits. AID 652105; active = max response of -50% or lower; inconclusive = between -30% and -50%; inactive = -30% or higher; also: value at the top dose of about 77 µM; % is scaled to controls: 0 for no effect and ±100 for the full control effect
Target sequence (P48426 whole entry, looked up): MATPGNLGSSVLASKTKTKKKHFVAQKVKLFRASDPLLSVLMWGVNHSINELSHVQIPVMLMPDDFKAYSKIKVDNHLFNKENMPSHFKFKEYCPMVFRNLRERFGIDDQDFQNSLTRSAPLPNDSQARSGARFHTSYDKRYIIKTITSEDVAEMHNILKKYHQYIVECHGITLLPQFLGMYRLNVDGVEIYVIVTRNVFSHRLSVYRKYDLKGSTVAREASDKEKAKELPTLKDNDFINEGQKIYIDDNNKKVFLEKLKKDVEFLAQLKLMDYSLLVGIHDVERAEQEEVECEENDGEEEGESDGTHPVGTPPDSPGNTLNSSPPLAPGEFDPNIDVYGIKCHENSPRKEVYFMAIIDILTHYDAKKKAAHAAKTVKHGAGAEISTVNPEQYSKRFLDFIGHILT
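Reactions run in 0.038 M HEPES pH 7.4, 0.28 mM EGTA, 0.1% CHAPS and 5% DMSO, with PI5P4Kalpha, substrate, compound and 5 microM ATP final, one hour at room temperature. Readout is ADP-Glo luminescence.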
GALK confirm: galactokinase (human) inhibition, confirmation; shares compounds with Pol eta inh-1; purified GALK, Kinase-Glo ATP depletion luminescence; Potency, µM (titrated, usually from 115 µM), for inactives: at the highest dose activity, negative = inhibition, most hits filed as inhibitors; 150 compounds, 70% hits
Target sequence (P51570 whole entry, looked up): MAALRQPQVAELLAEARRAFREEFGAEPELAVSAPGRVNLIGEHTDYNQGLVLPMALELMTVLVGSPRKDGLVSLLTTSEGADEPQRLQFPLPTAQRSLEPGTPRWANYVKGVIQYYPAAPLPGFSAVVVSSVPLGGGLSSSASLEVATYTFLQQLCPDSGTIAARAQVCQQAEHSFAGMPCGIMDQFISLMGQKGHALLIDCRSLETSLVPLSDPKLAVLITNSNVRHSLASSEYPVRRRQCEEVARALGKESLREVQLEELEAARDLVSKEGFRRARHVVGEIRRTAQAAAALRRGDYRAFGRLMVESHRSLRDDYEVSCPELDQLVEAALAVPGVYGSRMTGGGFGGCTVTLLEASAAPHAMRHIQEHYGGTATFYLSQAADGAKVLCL
Redox cycling: redox cycling activity in phenol red-HRP assay; shares compounds with Pol eta inh-1; Phenol red-HRP H2O2 redox cycling, absorbance 600 nm; Potency, µM (top dose mostly 115 µM), for inactives: at the highest dose activity change, negative = H2O2 signal, actives largely listed as inhibitors; 150 compounds, 40% hits
HEK293 tox: HEK-293 cytotoxicity, GALK inhibitor secondary | shares compounds with Pol eta inh-1 | Potency, µM (highest dose often 46.1 µM), for the others: at the highest dose activity change, negative = cytotoxicity, actives largely listed as inhibitors | 170 compounds, 10% hits | HEK-293 viability, ATP luminescence (CellTiter-Glo), 24/48 h; also: potency is read from the fitted curve at half-maximal effect; % is scaled to controls: 0 for no effect and ±100 for the full control effect
Pol kappa inh-2: confirmation of human DNA polymerase kappa inhibitors. shares compounds with Pol eta inh-1. purified Pol-kappa, fluorescent strand-displacement substrate. Potency, µM, actives largely listed as inhibitors. 920 compounds, 76% hits. AID 720501; also: potency is read from the fitted curve at half-maximal effect
Pol eta inh-2: Pol eta (human) inhibition, cherry-pick confirmation. Potency, µM, hits mostly inhibitors. shares compounds with Pol eta inh-1. Pol eta primer extension, TAMRA/BHQ fluorescence, 10 min. 2,600 compounds, 64% hits. AID 720502; also: potency is read from the fitted curve at half-maximal effect
WRN helicase inh-2: WRN helicase inhibition, cherry-pick retest; shares compounds with WRN helicase inh-1; WRN helicase DNA unwinding, fluorescence kinetic; Potency, µM (series often up to 57.1 µM), without a hit: at the top dose activity, negative = inhibition, hits mostly inhibitors; 610 compounds, 63% hits; also: potency is read from the fitted curve at half-maximal effect; nearly all actives have a fitted effect of over 65% in size
TO DNA binding: DNA binding via thiazole orange displacement; 610 compounds, 10% hits; shares compounds with WRN helicase inh-1; thiazole orange DNA binding displacement, fluorescence; Potency, µM (highest dose often 57.1 µM), for the others: top-dose activity change, negative = inhibition, usual class: inhibitors; AID 720499;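 also: drop in dye fluorescence marks compound binding to DNA; potency is read from the fitted curve at half-maximal effect; % is scaled to controls: 0 for no effect and ±100 for the full control effect; nearly all actives have a fitted effect of over 60% in size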
BLM helicase inh: blocks human BLM helicase in WRN counterscreen; AID 720503; 610 compounds, 60% hits; shares compounds with WRN helicase inh-1; Recombinant BLM helicase DNA unwinding, red fluorescence; Potency, µM (series often up to 57.1 µM), for the others: at the top dose activity change, negative = inhibition, hits mostly inhibitors; also: potency is read from the fitted curve at half-maximal effect; nearly all actives have a fitted effect of over 60% in size
Numbers without * were called inactive; u = inconclusive; x = not tested or not shown; [ ] = remark or other dose. Hits are enriched below; roughly 2.8% of the tested compounds scored in any of these assays. Unless noted, calls follow the shape of the dose curve; as a rule, active = well fitted curve in the direction sought with a large enough effect; inconclusive = small, poorly fitted or top-dose-only effect, or another doubt; inactive = no such curve, though single readings can be large; an effect the other way counts as inactive or inconclusive.

SMILES	Pol kappa inh-1	POLI inh	POLB inh	WRN helicase inh-1	Pol eta inh-1	PI5P4Ka inh	Pol eta inh-2	WRN helicase inh-2	TO DNA binding	BLM helicase inh	others
Cc1cc2c(C(C)C)c(O)c(O)c(C=O)c2c(O)c1-c1c(C)cc2c(C(C)C)c(O)c(O)c(C=O)c2c1O	11µM*	2.5µM*	0.56µM*	x	x	x	x	x	x	x	GALK confirm=24µM*;Redox cycling=-9%;HEK293 tox=6%
O=C1NC(=O)C(=Cc2ccccc2[N+](=O)[O-])C(=O)N1	-14%	-1%	x	40µM*	-4%	u	x	5%	-2%	0%
CON(C)C(=O)Nc1ccc(Br)c(Cl)c1	16%[60.1 µM]	x	x	x	x	x	x	x	x	x
CCN(CC)c1ccc(/C=C2\C(=O)NC(=O)N(Cc3ccco3)C2=O)cc1	79µM*	20µM*	u	28µM*	22µM*	-57*	u	u	1%	u	Pol kappa inh-2=34*
CCn1c(=O)oc2cc(NC(=O)CCl)ccc21	-8%	94%	17%	0%	-16%	-6	x	x	x	x
CN1C(=O)C(=CN2CCN(C(=O)c3ccco3)CC2)C(=O)N(C)C1=S	-2%	3%	38%	-7%	-5%	-18	x	x	x	x
O=C(O)c1ccccc1-c1ccc(C=C2C(=O)N(c3ccccc3)C(=S)N(c3ccccc3)C2=O)o1	u	u	45µM*	u	18µM*	u	34*	x	x	x	Pol kappa inh-2=17*
Cn1cccc1/C=C1\C(=O)NC(=O)N(Cc2ccccc2)C1=O	50µM*	22µM*	u	u	35µM*	-58*	u	u	-13%	u
CN1C(=O)/C(=C\c2ccc(Br)s2)C(=O)NC1=S	-29%	u	u	18µM*	u	-77*	x	u	-4%	u
Cc1ccccc1NC(=O)CCl	7%	-13%	-2%	-9%	0%	-1	x	x	x	x
Cc1cccc(C(=O)Nc2ccc(C(=O)OCc3cc(=O)n4nc(C5CC5)sc4n3)cc2)c1	-3%[60.1 µM]	-6%	-6%	x	u	x	x	x	x	x
O=C1NC(=S)NC(=O)C1=Cc1cccc2cc3ccccc3cc12	-4%	35µM*	-4%	u	50µM*	-70*	u	u	-5%	u
COc1cc(C2c3cc4c(cc3C(OC(C)=O)[C@H]3COC(=O)C23)OCO4)cc(OC)c1OC (stereo not given in full)	3%[60.1 µM]	x	x	x	x	x	x	x	x	x
C=C(C)[C@@]12OC3(c4ccccc4)O[C@@H]1[C@@H]1[C@@H]4O[C@]4(CO)[C@@H](O)[C@]4(O)C(=O)C(C)=C[C@H]4[C@@]1(O3)[C@H](C)[C@H]2OC(=O)/C=C/C=C/c1ccccc1	-9%[60.1 µM]	x	x	x	x	x	x	x	x	x
COC(=O)C1=C(c2ccc(F)cc2OCc2ccccc2)C[C@@H]2CC[C@H]1N2C(=O)NCc1ccccc1	-19%	12%	x	-6%	-19%	-1	x	x	x	x
c1ccc(N2CC3(CCNCC3)C2)nc1	-2%[60.1 µM]	x	x	x	x	x	x	x	x	x
CCOC(=O)CN(C#N)c1nc(N(C)C)nc(N(C)C)n1	-3%	20%	-9%	1%	-11%	-8	x	x	x	x
N#Cc1c(-c2csc(-c3no[n+]([O-])c3C#N)c2)no[n+]1[O-]	x	x	x	x	x	x	u	u	-15%	u
CCCCN1C(=O)/C(=C\c2ccco2)C(=O)N(CCc2ccccc2)C1=O	25µM*	u	8.9µM*	32µM*	40µM*	-82*	x	u	-9%	22µM*
Fc1ccc(C(OCCN2CCN(C/C=C/c3ccccc3)CC2)c2ccc(F)cc2)cc1	0%[19.4 µM]	x	x	x	x	x	x	x	x	x
CC1=C(O)C(=O)C=C2C1=CC=C1C2(C)CCC2(C)C3CC(C)(C(=O)O)CCC3(C)CCC12C (stereo not given)	32µM*	3.5µM*	x	25µM*	7.9µM*	-72*	34*	u	-19%	22µM*
Cc1cccc(N2C(=O)NC(=O)/C(=C\c3ccc4c(c3)CCCN4Cc3ccccc3)C2=O)c1	-1%	u	-28%	237%[57.1 µM]	22µM*	u	u	x	x	x
COP(=O)(c1ccc(N(C)C)cc1)C(O)c1ccccc1 (stereo not given)	3%	67%	-3%	4%	-8%	-7	x	x	x	x
O=C1C(=Cc2cn(-c3ccccc3)nc2-c2ccc(OCc3ccc(Cl)cc3)cc2)SC(=S)N1CCS(=O)(=O)O	x	x	x	14µM*	x	u	x	11µM*	u	3.8µM*
O=C1NC(=O)N(c2ccccc2)C(=O)/C1=C\c1ccc([N+](=O)[O-])s1	28µM*	u	u	28µM*	10µM*	-74*	34*	u	-15%	17µM*
CCCCN1C(=O)/C(=C/c2ccc(N(C)C)cc2)C(=O)N(Cc2ccco2)C1=O	25µM*	u	22µM*	28µM*	40µM*	-64*	x	u	3%	22µM*
